Test results as given in the supplement of paper PMC10646978.
± gives the standard deviation.

What was measured:
Settings in all cases: modulator concentration 10 µM
[1] = tested on: RAW-Dual (murine macrophage reporter line); experiment: NF-kB reporter (SEAP) activity fold change vs agonist alone; higher = enhanced NF-kB activity
How it was run: (§1)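 Compound reached 10 μM final in each well by pin transfer, onto RAW-Dual murine macrophage reporter cells seeded at 50 000 per well in 384-well plates. After 1 hour at 37 °C, the cells were stimulated overnight with a PRR agonist. SEAP in the supernatant was read with QUANTI-Blue at 620 nm absorbance for NF-κB, and Lucia luciferase was read with QUANTI-Luc luminescence for IRF. Each signal was turned into fold change against the mean agonist-only control on the same plate, and two replicate plates were averaged with propagated errors.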

[2] = tested on: RAW-Dual (murine macrophage reporter line); experiment: IRF reporter (Lucia luciferase) activity fold change vs agonist alone; higher = enhanced IRF activity
How it was run: as §1

[3] = tested on: RAW-Dual (murine macrophage reporter line); experiment: viability score (confluency relative to resting cells, overnight) (fraction); higher = more viable, active = viable (0.7 or more)
How it was run: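 Compound was added at a final 10 μM to RAW-Dual macrophages in 384-well plates and left overnight. Confluency was imaged with IncuCyte, and two masks were generated in IncuCyte software over all imaged wells. Each viability score is confluency relative to resting cells, and a compound met the cutoff only when both masks were above 70% of resting cells.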

[4] = agonist: CpG ODN 1826 0.5 ug/mL

| SMILES | NF-kB reporter [1, 4] | NF-kB reporter ([1]; agonist: LPS 0.1 ug/mL) | NF-kB reporter ([1]; agonist: MPLA […]) | IRF reporter ([2]; agonist: 3'3'-cGAMP 10 ug/mL) | IRF reporter ([2]; agonist: LPS 0.1 ug/mL) | IRF reporter ([2]; agonist: MPLA […]) | viability score [3] |
| --- | --- | --- | --- | --- | --- | --- | --- |
| O=C(NCCc1csc(-c2ccc(F)cc2)n1)c1ccc(Br)cc1 | 0.825 ± 0.064 | 1.18 ± 0.089 | 1.19 ± 0.043 | 0.693 ± 0.027 | 1.07 ± 0.11 | 1.19 ± 0.15 | 0.999 (active) |
| Cc1cc(OCC(=O)Nc2ccccc2-c2ccccc2)ccc1Br | 0.776 ± 0.073 | 0.888 ± 0.06 | 0.972 ± 0.099 | 1.03 ± 0.048 | 1.47 ± 0.087 | 1.55 ± 0.13 | 0.997 (active) |
| CC(C)c1ccc(N(CC(=O)NCCSCc2ccc(Cl)cc2)S(C)(=O)=O)cc1 | 0.597 ± 0.058 | 0.909 ± 0.076 | 0.918 ± 0.08 | 0.588 ± 0.04 | 1.14 ± 0.066 | 1.07 ± 0.13 | 1.01 (active) |
| COC(=O)C1=C(C)NC(=O)NC1c1ccc(Cl)c(Cl)c1 (stereo not given) | 0.979 ± 0.11 | 1.03 ± 0.067 | 0.951 ± 0.04 | 0.992 ± 0.16 | 1.05 ± 0.1 | 0.964 ± 0.24 | 1 (active) |
| CC1COc2c(N3CCN(C)CC3)c(F)cc3c(=O)c(C(=O)O)cn1c23 (stereo not given) [Prestw-237] | 1.46 ± 0.24 | 1.01 ± 0.12 | 1.12 ± 0.16 | 1.14 ± 0.033 | 0.8 ± 0.078 | 0.894 ± 0.15 | 0.983 (active) |
| N=C(N)Nc1ccc(Cl)cc1 | 1.02 ± 0.1 | 1.05 ± 0.067 | 0.961 ± 0.042 | 0.984 ± 0.08 | 0.986 ± 0.058 | 0.885 ± 0.099 | 0.991 (active) |
| O=C(CC1Sc2ccccc2NC1=O)Nc1ccccc1 (stereo not given) | 0.945 ± 0.084 | 0.877 ± 0.071 | 1.03 ± 0.18 | 0.754 ± 0.11 | 1.32 ± 0.29 | 1.41 ± 0.38 | 1.02 (active) |
| CCOc1ccc(CN(CCc2ccc3c(c2)OCO3)Cc2ccc3ccccc3c2)cc1 | 0.733 ± 0.083 | 0.954 ± 0.063 | 0.781 ± 0.053 | 0.197 ± 0.0058 | 1.54 ± 0.2 | 1.2 ± 0.16 | 0.989 (active) |
| FC(F)(F)c1ccc(CNc2ccc(Cc3c[nH]c4ncc(Cl)cc34)cn2)cn1 | 0.154 ± 0.011 | 0.281 ± 0.028 | 0.378 ± 0.02 | 0.0391 ± 0.0019 | 0.335 ± 0.13 | 0.202 ± 0.083 | 0.978 (active) |
| CCOC(=O)n1ccn(C)c1=S | 1.26 ± 0.21 | 1.04 ± 0.33 | 0.909 ± 0.067 | 0.913 ± 0.03 | 1.18 ± 0.48 | 1.11 ± 0.09 | 0.992 (active) |
| CSc1ccc(C2Nc3ccccc3-c3nnc(SCc4ccc(C)cc4)nc3O2)cc1 (stereo not given) | 0.817 ± 0.094 | 0.952 ± 0.047 | 1.19 ± 0.1 | 0.877 ± 0.058 | 1.08 ± 0.091 | 1.18 ± 0.14 | 1.01 (active) |
| CCC(C)C(=O)OC1CC(C)C=C2C=CC(C)C(CCC3CC(O)CC(=O)O3)C21 (stereo not given) | 1.33 ± 0.32 | 1 ± 0.061 | 1.06 ± 0.13 | 0.919 ± 0.031 | 1.19 ± 0.19 | 1.1 ± 0.16 | 1 (active) |
| O=C(CCn1c(=O)oc2ccccc21)Nc1ccncc1 | 1.17 ± 0.068 | 1.04 ± 0.079 | 1.01 ± 0.033 | 0.996 ± 0.16 | 0.932 ± 0.045 | 0.949 ± 0.14 | 1 (active) |
| CC(COc1ccccc1)N(CCCl)Cc1ccccc1.Cl (stereo not given) | 0.328 ± 0.025 | 0.177 ± 0.015 | 0.355 ± 0.012 | 0.053 ± 0.0051 | 0.0504 ± 0.0018 | 0.0594 ± 0.011 | 0.186 (inactive) |
| COc1cc2nc(N3CCN(C(=O)C4CCCO4)CC3)nc(N)c2cc1OC.Cl (stereo not given) | 0.503 ± 0.069 | 0.98 ± 0.24 | 0.904 ± 0.054 | 0.913 ± 0.055 | 1.34 ± 0.31 | 1.07 ± 0.14 | 0.988 (active) |
| COc1ccc(C=NNc2nc(-c3ccccc3)cc(-c3ccc(Br)cc3)n2)c(OC)c1 | 0.918 ± 0.091 | 0.94 ± 0.1 | 1.03 ± 0.12 | 0.96 ± 0.03 | 1.08 ± 0.12 | 1.08 ± 0.17 | 1.03 (active) |
| COc1ccc(S(=O)(=O)NCc2ccnc(-c3ccncc3)c2)cc1Cl | 0.831 ± 0.098 | 1.06 ± 0.1 | 0.964 ± 0.16 | 0.388 ± 0.02 | 0.969 ± 0.07 | 1.11 ± 0.11 | 0.999 (active) |
| Cc1nccn1CC1CCc2c(c3ccccc3n2C)C1=O.Cl.O.O (stereo not given) | 0.604 ± 0.09 | 0.917 ± 0.11 | 0.765 ± 0.044 | 0.832 ± 0.025 | 1.35 ± 0.14 | 1.01 ± 0.15 | 0.284 (inactive) |

| SMILES | NF-kB reporter [1, 4] | NF-kB reporter ([1]; agonist: LPS 0.1 ug/mL) | NF-kB reporter ([1]; agonist: MPLA […]) | IRF reporter ([2]; agonist: 3'3'-cGAMP 10 ug/mL) | IRF reporter ([2]; agonist: LPS 0.1 ug/mL) | IRF reporter ([2]; agonist: MPLA […]) | viability score [3] |
| --- | --- | --- | --- | --- | --- | --- | --- |
| C1=C(c2ccccc2)Nc2nnnn2C1c1ccccc1 (stereo not given) | 0.951 ± 0.076 | 0.945 ± 0.077 | 0.996 ± 0.097 | 0.949 ± 0.087 | 1.34 ± 0.28 | 1.46 ± 0.36 | 1.01 (active) |
| O=C(NC1CCC(Oc2ncc(F)cn2)CC1)c1cccc(F)c1 (stereo not given) | 0.976 ± 0.084 | 1.01 ± 0.079 | 0.913 ± 0.079 | 1.01 ± 0.064 | 1.08 ± 0.088 | 1.04 ± 0.27 | 1.01 (active) |
| Cc1ccc(S(=O)(=O)Nc2ccccc2-c2nc3ccccc3o2)cc1 | 2.45 ± 0.19 | 1.24 ± 0.081 | 1.45 ± 0.051 | 0.323 ± 0.033 | 1.09 ± 0.048 | 1.21 ± 0.08 | 0.713 (active) |
| COc1cccc(C=NNc2nnc(C)c(=O)[nH]2)c1OC | 0.888 ± 0.27 | 1.08 ± 0.094 | 0.993 ± 0.12 | 0.952 ± 0.038 | 1.09 ± 0.22 | 1.15 ± 0.29 | 1.01 (active) |
| CN1C(C(=O)Nc2ccccn2)=C(O)c2sc(Cl)cc2S1(=O)=O | 0.744 ± 0.047 | 0.896 ± 0.094 | 1.08 ± 0.11 | 0.955 ± 0.043 | 1.43 ± 0.22 | 1.72 ± 0.59 | 0.967 (active) |
| CCc1c(C)[nH]c2c1C(=O)C(CN1CCOCC1)CC2.Cl (stereo not given) | 0.108 ± 0.0046 | 0.221 ± 0.024 | 0.714 ± 0.042 | 0.752 ± 0.039 | 1.5 ± 0.24 | 1.4 ± 0.43 | 0.855 (active) |
| O=C(NNC(=O)c1sc2cc(F)ccc2c1Cl)Nc1ccc(Cl)cc1 | 1.02 ± 0.081 | 0.995 ± 0.086 | 1.05 ± 0.053 | 0.926 ± 0.15 | 1.02 ± 0.048 | 1.12 ± 0.091 | 1 (active) |
| OCCN1CCN(CCCN2c3ccccc3Sc3ccc(Cl)cc32)CC1 | 1.21 ± 0.051 | 0.614 ± 0.069 | 0.894 ± 0.077 | 3.18 ± 0.17 | 1.32 ± 0.18 | 1.49 ± 0.42 | 0.907 (active) |
| Cc1cc(CCNS(=O)(=O)c2cccc(C(F)(F)F)c2)nn1C | 0.898 ± 0.068 | 0.995 ± 0.1 | 0.988 ± 0.06 | 0.96 ± 0.06 | 0.961 ± 0.097 | 1 ± 0.23 | 1 (active) |
| CN(C)CC/C=C1\c2ccccc2COc2ccccc21.Cl | 0.888 ± 0.038 | 1.06 ± 0.15 | 1.36 ± 0.096 | 0.434 ± 0.02 | 0.73 ± 0.14 | 0.876 ± 0.3 | 1.01 (active) |
| COc1ccc(NC(=O)CN2C(=O)c3ccccc3C2=O)c([N+](=O)[O-])c1 | 0.798 ± 0.064 | 0.948 ± 0.087 | 0.989 ± 0.11 | 0.963 ± 0.048 | 1.29 ± 0.082 | 1.36 ± 0.13 | 1.01 (active) |
| CC(=O)c1cc(Cl)ccc1OC(=O)c1ccccc1Cl | 0.767 ± 0.07 | 0.803 ± 0.051 | 0.757 ± 0.062 | 0.543 ± 0.025 | 1.63 ± 0.12 | 1.8 ± 0.24 | 0.987 (active) |
| COc1ccc(C2Sc3ccccc3N(CCN(C)C)C(=O)C2OC(C)=O)cc1.Cl (stereo not given) | 1.01 ± 0.29 | 1 ± 0.05 | 1.08 ± 0.092 | 0.966 ± 0.033 | 1.15 ± 0.15 | 1.2 ± 0.12 | 0.992 (active) |
| Cc1ccc(C(CNC(=O)NC2CCCC2)OCCO)cc1 (stereo not given) | 0.622 ± 0.072 | 1.08 ± 0.1 | 0.808 ± 0.047 | 0.944 ± 0.075 | 1.07 ± 0.1 | 1.1 ± 0.27 | 1.01 (active) |
| C[C@@H](O)[C@H]1C(=O)N2C(C(=O)O)=C(SCCNC=N)C[C@H]12 [Prestw-519] | 1.17 ± 0.11 | 0.986 ± 0.13 | 0.951 ± 0.036 | 0.981 ± 0.043 | 0.96 ± 0.044 | 0.928 ± 0.092 | 0.994 (active) |
| CNC(=O)Cc1cn(Cc2ccccc2)c2ccccc12 | 0.809 ± 0.19 | 1.11 ± 0.12 | 1.11 ± 0.082 | 0.947 ± 0.038 | 0.977 ± 0.11 | 1.05 ± 0.12 | 0.999 (active) |
| O=C(O)CCCNC(=O)c1cccc([N+](=O)[O-])c1 | 1.06 ± 0.14 | 1.11 ± 0.082 | 0.983 ± 0.036 | 0.986 ± 0.14 | 1.11 ± 0.11 | 1.05 ± 0.19 | 1 (active) |
